The record followed here is PubChem BioAssay (NCATS).

Results filed as inconclusive are left out. A call without a number means that no potency is given here. Active and inactive are the calls of the source. Calls follow the shape of the dose curve; as a rule, active = well fitted cell-killing curve with a large enough effect; inconclusive = small, poorly fitted or top-dose-only effect, or effect the other way; inactive = no such curve, though single readings can be large or run the other way.
Potency is read from the fitted curve at half-maximal effect.

A short description of this test: Quantitative High-Throughput drug screen in 47 multiple myeloma cell lines against the NCATS MIPE library collection: OPM2_DSMZ cell viability assay (AID 1919872). Also: nearly all actives have a fitted effect of over 30% in size. The settings on record: OPM2 myeloma viability, CellTiter-Glo ATP luminescence, 48 h; series mostly up to 45.8 µM. The source says: PI: Beverly A. Mock Ph.D.
Laboratory of Cancer Biology and Genetics,
Center for Cancer Research, National Cancer Institute,
National Institute of Health, Bethesda, Maryland
Drug resistance and disease progression are common in multiple myeloma (MM) patients, underscoring the need for new therapeutic combinations. […] We hypothesized that effective combinations would reduce MYC expression and enhance p16 activity. […] These preclinical data identify potentially useful drug combinations for evaluation in drug-resistant MM and reveal potential mechanisms of combined drug sensitivity.
Described herein is the primary MIPE qHTS used to cherrypick compounds. Validated compounds were then further tested for potential synergistic activiy.
[1] Peat TJ, Gaikwad SM, Dubois W, Gyabaah-Kessie N, Zhang S, Gorjifard S, Phyo Z, Andres M, Hughitt VK, Simpson RM, Miller MA, Girvin AT, Taylor A, Williams D, D'Antonio N, Zhang Y, Rajagopalan A, Flietner E, Wilson K, Zhang X, Shinn P, Klumpp-Thomas C, McKnight C, Itkin Z, Chen L, Kazandijian D, Zhang J, Michalowski AM, Simmons JK, Keats J, Thomas CJ, Mock BA. Drug combinations identified by high-throughput screening promote cell cycle transition and upregulate Smad pathways in myeloma. Cancer Lett. 2023 Aug 1;568:216284. doi: 10.1016/j.canlet.2023.216284. Epub 2023 Jun 24. PMID: 37356470; PMCID: PMC10408729.
SEQUENCE No. (e.g., 1, 2, 3, etc.); […] (e.g., Cells, Incubation, Reagent, etc.); VALUE and DESCRIPTION.
1; Cells; 5 uL; white, solid bottom 1536-well Greiner assay plate.
2; Compounds; 23 nL; Kalypsis pin tool (Wako USA) equipped with a 1536-well pin head to transfer to the assay plates.
3; Incubation; 48 hours; 37C incubation.
4; Reagent;5uL; CellTiter Glo (Promega).
5; Detector; 425V; Luminescence; Viewlux PerkinElmer.
NOTES (numbers refer to Sequence numbers above)
1. The cell-based screening methods employed in this study were like those previously published. Briefly, the corresponding myeloma cell lines were screened in 1,536-well plates with 500 cells, 5-uL per well for inhibition of cell viability (assessed by measuring ATP levels with CellTiterGlo).
2. NCATS MIPE 4.0 library of approved and investigational drugs were added using the Kalypsis pin tool. Wells treated with DMSO only for 100% viability and media only wells for 0% viability were used as controls.
3. The assay plates were covered and incubated for 48 hours in a 37C, 5% CO2 incubator with controlled humidity.
4. After 48 hours, CellTilter-GloTM luminescent substrate mix (Promega) reagent was added to the assay plate and plates we incubated for 5 min at room temperature.
5. Signal was measured as median relative luminescence units on a ViewLux (PerkinElmer) multiplate reader.
[1] Heske CM, Davis MI, Baumgart JT, Wilson K, Gormally MV, Chen L, Zhang X, Ceribelli M, Duveau DY, Guha R, Ferrer M, Arnaldez FI, Ji J, Tran HL, Zhang Y, Mendoza A, Helman LJ, Thomas CJ. Matrix Screen Identifies Synergistic Combination of PARP Inhibitors and Nicotinamide Phosphoribosyltransferase (NAMPT) Inhibitors in Ewing Sarcoma. Clin Cancer Res. 2017 Dec 1;23(23):7301-7311. doi: 10.1158/1078-0432.CCR-17-1121. Epub 2017 Sep 12. PMID: 28899971; PMCID: PMC6636827.
On the technique in general: ATP-based viability assays read luminescence as a measure of living cells.
Consider `Cc1cccc(C)c1NC(=O)CN1CCCC1=O`, for which the Potency result is “inactive”.

Consider `CNCC(O)c1ccc(O)cc1` (configuration not stated), for which the Potency entry was “inactive”.

As for `C#CCN(C)[C@H](C)Cc1ccccc1`, the Potency entry was “inactive”.

As for `COc1ccc(C(CN(C)C)C2(O)CCCCC2)cc1` (configuration not stated), the Potency entry was “inactive”.

As for `O=C1CC[C@@]2(O)[C@H]3Cc4ccc(O)c5c4[C@@]2(CCN3CC2CC2)[C@H]1O5`, the Potency entry is “inactive”.

For `Fc1ccc(C(OCCN2CCN(CCCc3ccccc3)CC2)c2ccc(F)cc2)cc1`, the Potency was 23.5 µM (active).

In the case of `COC[C@H]1OC(=O)c2coc3c2[C@@]1(C)C1=C(C3=O)C2CCC(=O)[C@@]2(C)C[C@H]1OC(C)=O` (some centres not stated), the Potency is 10.5 µM (active).

On to `C=C(C)[C@H]1Cc2c(ccc3c2O[C@@H]2COc4cc(OC)c(OC)cc4[C@@H]2C3=O)O1`, for which the Potency is 4.69 µM (active).

As for `O=C(O)C(=O)c1cn(Cc2ccccc2)c2ccc(-c3ccc(OC(F)(F)F)cc3)cc12`, the Potency result is “inactive”.

Consider `NCC1(CC(=O)O)CCCCC1`, for which the Potency entry is “inactive”.

For the compound `COc1ccc2c(c1OC)CN1CCc3cc4c(cc3C1C2)OCO4` (configuration not stated), the Potency result was “inactive”.

On to `CC(C)CC(N(C)C)C1(c2ccc(Cl)cc2)CCC1` (configuration not stated), for which the Potency result is “inactive”.

`CN(C)CCc1ccc(O)cc1`: the Potency result is “inactive”.

Consider `CC1=C2C[C@@H]3[C@@H](CC=C4C[C@@H](O)CC[C@@]43C)[C@@H]2CC[C@]12O[C@H]1C[C@H](C)CN[C@H]1[C@H]2C`, for which the Potency result is “inactive”.

On to `Cc1cc(SCc2sc(-c3ccc(C(F)(F)F)c(F)c3)nc2C)ccc1OCC(=O)O`, for which the Potency entry is “inactive”.

In the case of `COC[C@@H](NC(C)=O)C(=O)NCc1ccccc1`, the Potency result was “inactive”.

Consider `CN(C)[C@@H]1C(=O)C(C(N)=O)=C(O)[C@@]2(O)C(=O)C3=C(O)c4c(O)cccc4[C@@](C)(O)[C@H]3C[C@@H]12`, for which the Potency is 16.6 µM (active).

Consider `N[C@@H](Cc1ccc(N(CCCl)CCCl)cc1)C(=O)O`, for which the Potency was 18.7 µM (active).

Regarding `CN(C)CCN(C)CCc1ccc(Cl)c(Cl)c1`, the Potency result is “inactive”.

Take `CN1CCN(C(=O)O[C@H]2c3nccnc3C(=O)N2c2ccc(Cl)cn2)CC1`: the Potency entry was “inactive”.

Take `O=c1[nH]c2ccccc2n1CCCN1CCC(n2c(=O)[nH]c3cc(Cl)ccc32)CC1`: the Potency entry is “inactive”.

In the case of `CNC(=O)c1ccc(N2C(=S)N(c3ccc(C#N)c(C(F)(F)F)c3)C(=O)C23CCC3)cc1F`, the Potency entry was “inactive”.

Take `CCCC(C)(COC(N)=O)COC(=O)NC(C)C` (configuration not stated): the Potency entry is “inactive”.

As for `C[C@@H]1[C@@H](C(=O)C[C@H]2O[C@@H]3O[C@]4(C)CC[C@@H]5[C@H](C)CC[C@@H]([C@H]2C)[C@@]35OO4)O[C@@H]2O[C@]3(C)CC[C@H]4[C@H](C)CC[C@@H]1[C@@]24OO3`, the Potency was 0.372 µM (active).

Consider `COc1ccc(C(=O)c2c(C)n(CCN3CCOCC3)c3ccccc23)cc1`, for which the Potency entry is “inactive”.

Turning to `O=P1(NCCCl)OCCCN1CCCl` (configuration not stated), the Potency result is “inactive”.

As for `COC1(CS(=O)c2ccccc2)CCN(CCc2c[nH]c3ccc(F)cc23)CC1` (configuration not stated), the Potency entry was “inactive”.
